# Assay results from the supplement of paper PMC3724861.
# Shown is part of a subset that was picked to be rich in hits. The hit rate among all sequences tested is not known here. A number with no mark means an inactive call.
# Test system: T1, Caupolican (Caup) homeodomain DNA-binding domain
# T1 sequence: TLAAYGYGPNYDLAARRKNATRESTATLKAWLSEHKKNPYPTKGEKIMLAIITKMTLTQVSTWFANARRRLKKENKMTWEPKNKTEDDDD
# Experiment: PBM E-score (8-mer, recovered from the published 9-mer minima) (E-score (dimensionless, -0.5 to 0.5)); Drosophila protein; higher = stronger relative binding preference, active = 0.31 or more
# Procedure, shortened: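 An enrichment score, with higher meaning stronger, expresses relative binding preference for each short DNA word. The protein used was Caup's homeodomain DNA-binding domain (residues 214-303), produced by in vitro transcription and translation and tested at 100 nM on custom-designed protein binding microarrays. The 8-mer values were recovered from published 9-mer scores, each equal to the lower of its two constituent 8-mer scores.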
row,Sequence,PBM E-score
1,AGCCTGGG,-0.123
2,CATTCCCA,-0.01
3,CTGTTACC,0.142
4,AAGGGGTG,-0.101
5,CGCTTCAA,-0.0124
6,GACACGGA,0.286
7,AGTACACC,0.265
8,ACGTGTAG,0.321 (active)
9,AAGCATCA,0.0394
10,CACGGTCC,-0.0957
11,ACTTACAG,0.187
12,ATGTTACA,0.406 (active)
13,GGAGTGGA,-0.133
14,ACCCTGGG,-0.105
15,GATGAATC,0.106
16,GATTACCA,0.0721
17,AACAAACA,0.338 (active)
18,ATAGGCCC,-0.176
19,ACAAGGTG,0.255
20,ATGTACTA,0.398 (active)
21,GTACAATA,0.306
22,ACCATCAT,0.0686
23,GCCATCGA,-0.0979
24,CCCACAGG,-0.142
25,TACGAACA,0.31 (active)

row,Sequence,PBM E-score
1,ACTTCTCA,0.00621
2,GTAACATA,0.345 (active)
3,ACGTCACG,0.0623
4,CTACATGA,0.36 (active)
5,ACATGCTG,0.332 (active)
6,CAGTACAA,0.304
7,AAACATGC,0.342 (active)
8,AACACATA,0.323 (active)
9,GTCGTATA,0.165
10,CACAAACC,-0.0236
11,AACTATTC,0.0523
12,GAAATAAA,0.0685
13,ACTCCTTG,0.0436
14,CTACATAC,0.286
15,CTGTAACA,0.289
16,CATGTTGC,0.279
17,AGCGTACC,-0.17
18,GGATGTCA,0.311 (active)
19,ATATATTC,0.192
20,CTACACAA,0.288
21,GAACATGC,0.354 (active)
22,GCGGTCTA,-0.0746
23,ACTACACT,0.242
24,TACACGAA,0.371 (active)
25,TACAATGA,0.266

row,Sequence,PBM E-score
1,GTCGCGAA,0.00326
2,AAAAGCCT,-0.0858
3,AGGTTCAC,-0.0392
4,CTGGTACC,0.0519
5,CTGCATGA,-0.0538
6,ACATCATA,0.318 (active)
7,ACTCGGGA,-0.117
8,CACTCCCC,-0.125
9,AATTACAA,0.396 (active)
10,CAGCTCAA,-0.125
11,ACAAGTTA,0.325 (active)
12,ATTACAGG,0.244
13,AAATGTCT,0.106
14,CATTAACA,0.234
15,ACATGAAC,0.372 (active)
16,ACCATGAT,0.158
17,GGTGTACA,0.327 (active)
18,GTTGTACA,0.388 (active)
19,TCACATAA,0.182
20,ACATGGTA,0.418 (active)
21,CCATGCTA,0.102
22,CCGTAACG,-0.1
23,GTCATGAA,0.0353
24,AAACATAA,0.321 (active)
25,GTAGATAA,0.14

row,Sequence,PBM E-score
1,GGGTAACA,0.216
2,ACTAGTGA,0.113
3,GTTACACA,0.339 (active)
4,TACATTCA,0.232
5,CCATATTA,0.105
6,GTGTGTCA,≥ 0.312 (active)
7,ATACAAGC,0.316 (active)
8,ACACCACC,0.0972
9,TCATTAAA,0.143
10,CTAGAAAA,0.0157
11,AGAACAAG,0.329 (active)
12,GCAGTCGA,-0.135
13,ATAGCTCG,-0.0531
14,CTCACATA,0.149
15,CAAACATC,0.23
16,CTATTGTC,0.0455
17,CGTGTAAG,0.333 (active)
18,ACTTGACC,-0.0545
19,CGTTATTA,0.116
20,ATACATGG,0.422 (active)
21,GAGGGAGA,-0.155
22,GAATGTCA,0.169
23,CTCTGGAA,-0.12
24,AAGTGTAC,0.304
25,AGCTTCCC,-0.188

row,Sequence,PBM E-score
1,CTCGTGGC,-0.127
2,AGTAACAC,0.24
3,AGGTATAA,0.0486
4,AACTCGGG,-0.0964
5,CCACTAGG,-0.169
6,CTCCAACC,-0.171
7,CCAAGATA,0.106
8,TAGATGGA,0.0256
9,AGAGTCAC,-0.0337
10,CAAAGTTC,-0.0431
11,CTTGGGTA,-0.0204
12,AAGCATAA,0.0796
13,GCATGAAA,0.111
14,GAGCAGAC,-0.0808
15,CATCTAAG,-0.0746
16,CTTGTCCA,0.287
17,GTACTACA,0.376 (active)
18,GACAAAAC,0.137
19,ATTTACAG,0.137
20,AGCCCAGC,-0.172
21,TAACTAAA,0.109
22,CGATATTA,0.219
23,ACGTGTAT,0.353 (active)
24,TCTGTAAA,0.0832
25,ACATGGAG,0.257

row,Sequence,PBM E-score
1,GACGGCTA,-0.167
2,ATGTGTAG,0.193
3,AATAACAC,0.284
4,GAGAACGC,-0.0756
5,ATCAACAG,0.109
6,AAGGGTTC,-0.134
7,ACAATGGC,0.0838
8,ACAGTTCA,0.0978
9,ATATGTAA,0.34 (active)
10,AATGTGTA,0.311 (active)
11,ACAAGATC,0.258
12,AATGTTCG,0.154
13,AGGAGTAT,0.00187
14,CCGGAGAG,-0.159
15,CAAAACGG,0.016
16,TGAGTGCA,-0.0812
17,CCGCTACA,0.0971
18,AGGTGGCC,-0.286
19,AACGTGAG,-0.0335
20,AACATAGA,0.232
21,GTTTAATA,0.23
